Laboratory results as given in PubChem BioAssay.
Activity calls are given as the source filed them.

Tests used:
[1] = test system: Plasmodium falciparum Sir2 (PF13_0152, Sir2A); test: Plasmodium falciparum Sir2A binding compounds – biochemical, small-molecule microarray, 635 nm fluorescence, primary screen (AID 1098); settings: fluorescence 635 nm, higher = more signal;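 also: score merges spot fluorescence intensity with its signal-to-noise ratio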
[2] = probe aDKK1 binding to arrayed compounds – biochemical, biotinylated probe, 635/667 nm fluorescence, primary screen (AID 1099); settings: small-molecule microarray, higher = more signal;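 also: score merges 667nm spot fluorescence with signal to noise across triplicate slides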
[3] = probe aCHRDL2 binding to arrayed compounds – biochemical, biotinylated probe, 635/667 nm fluorescence, primary screen (AID 1100); settings: small-molecule microarray, higher = more signal
[4] = change in splice reporter luminescence, either direction, cell-based, HEK293, spliceosome inhibition project, primary screen (AID 1101); settings: HEK293 splicing luciferase reporter, 24 h, higher = more signal, called active from +8 up or from −8 down;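 also: HEK293 cells carrying a splicing-competent luciferase reporter gene; test concentration not given here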
[5] = biological target: Fibroblast growth factor 10 (Homo sapiens) (UniProt O15520); test: compounds binding fibroblast growth factor 10 – biochemical, small-molecule microarray, 635 nm fluorescence, primary screen (AID 1102); settings: FGF10 binding, fluorescence 635 nm, higher = more signal
[6] = test system: glycogen synthase kinase-3 (GSK3A per assay name; protocol says GSK3B); test: compounds binding glycogen synthase kinase-3 – biochemical, small-molecule microarray, 635 nm fluorescence, GSK3A, primary screen (AID 1103); settings: fluorescence 635 nm, higher = more signal; also: the record names both GSK3A and GSK3B
[7] = biological target: Epidermal growth factor receptor (Homo sapiens) (UniProt P00533); test: compounds binding epidermal growth factor receptor – biochemical, small-molecule microarray, 635 nm fluorescence, primary screen (AID 1104); settings: EGFR binding, higher = more signal;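 also: score merges 667 nm emission intensity with spot signal to noise over triplicate slides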
[8] = biological target: Follistatin-related protein 3 (Homo sapiens) (UniProt O95633); test: compounds binding follistatin-related protein 3 – biochemical, small-molecule microarray, 635 nm fluorescence, primary screen (AID 1105); settings: FSTL3 binding, higher = more signal;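 also: score merges emission near 667 nm and signal to noise per printed spot across three slides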
[9] = biological target: Dickkopf-related protein 1 (Homo sapiens) (UniProt O94907); test: small molecules binding DKK1 protein – biochemical, small-molecule microarray, 635 nm fluorescence scan, primary screen (AID 1106); settings: higher = more signal;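 also: score merges emission near 667 nm with signal to noise over three replicate slides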
[10] = test system: Inhibin beta A chain (activin A); test: small molecules binding activin A – biochemical, small-molecule microarray, 635 nm fluorescence scan, primary screen (AID 1107); settings: INHBA, higher = more signal;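 also: mouse activin A protein probed at 4.33 µg/mL on printed slides; score merges bound-protein fluorescence near 667 nm with spot signal-to-noise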
[11] = test system: Human papillomavirus type 1a protein E7 (residues 44-93); test: small molecules binding HPV E7 44-93 – biochemical, small-molecule microarray, residues 44-93, 635 nm fluorescence, primary screen (AID 1108); settings: fluorescence 635 nm, higher = more signal;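 also: E7 fragment applied at 1 µg/mL in TBST for 1 h at 4 C; score combines spot fluorescence with its signal to noise ratio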
[12] = hepatitis C replication reporter changes, two-sided – Huh7 cells, luciferase reporter, HCV replication inhibitor project, primary screen (AID 1109); settings: Huh7 HCV replicon luciferase reporter, 48 h; higher = more signal;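 also: huh7 hepatoma cells harbouring a luciferase neomycin HCV replicon reporter; luciferase luminescence as measure of HCV replicon replication; test concentration not given here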
[13] = biological target: Left-right determination factor 2 (Homo sapiens) (UniProt O00292); test: small molecules binding LEFTY2 protein – biochemical, small-molecule microarray, 635 nm fluorescence scan, primary screen (AID 1110); settings: higher = more signal
[14] = biological target: Calmodulin-1 (Homo sapiens) (UniProt P0DP23); test: small molecules binding calmodulin-1 with EGTA – biochemical, small-molecule microarray, Cy5-labelled CALM1, profiling panel (AID 1111); settings: Cy5-CALM1 binding fluorescence, higher = more signal;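 also: labelled calmodulin applied in Tris saline Tween buffer holding calcium plus EGTA and DTT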
[15] = biological target: Calmodulin-1 (Homo sapiens) (UniProt P0DP23); test: small molecules binding Ca-loaded calmodulin-1 – biochemical, small-molecule microarray, Cy5-labelled CALM1, plus calcium, artefact control for SMM control-protein annotation, profiling panel (AID 1112); settings: Cy5-CALM1 binding fluorescence, higher = more signal;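 also: score merges spot fluorescence with signal to noise from triplicate slides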
[16] = probe aWnt5a binding to arrayed compounds – biochemical, biotinylated probe, 635/667 nm fluorescence, primary screen (AID 1113); settings: small-molecule microarray, higher = more signal;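 also: score merges 667 nm fluorescence intensity with signal-to-noise per printed feature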
[17] = probe aShh binding to arrayed compounds – biochemical, biotinylated probe, 635/667 nm fluorescence, primary screen (AID 1114); settings: small-molecule microarray, higher = more signal;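 also: probe is biotin-labelled aShh protein from a stem cell growth factor screen; measures binding of labelled protein to compounds printed on the slide; score merges feature fluorescence at 667 nm with signal-to-noise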
[18] = probe aNog binding to arrayed compounds – biochemical, biotinylated probe, 635/667 nm fluorescence, primary screen (AID 1115); settings: small-molecule microarray, higher = more signal;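 also: probe is biotinylated aNog protein used at 0.15 µg/mL for 1 h at 4 C; z-score combines 667 nm fluorescence of each spot with its signal to noise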
[19] = biological target: Torsin-1A-interacting protein 1 (Homo sapiens) (UniProt Q5JTV8); test: compound microarray binding of lysate hLAP1 – cell lysate, small-molecule microarray, COS7 lysate, 635/667 nm fluorescence, primary screen (AID 1116); settings: 635 nm fluorescence, higher = more signal
[20] = biological target: Alpha-bungarotoxin (Bungarus multicinctus) (UniProt P60615); test: compounds binding labelled alpha-BTX control protein – biochemical, small-molecule microarray, Alexa647 label, 635/667 nm fluorescence, artefact control for SMM control protein annotation, profiling panel (AID 1117); settings: alpha-BTX-A647 binding fluorescence, higher = more signal
Alpha-bungarotoxin (Bungarus multicinctus), sequence (P60615 whole entry, looked up): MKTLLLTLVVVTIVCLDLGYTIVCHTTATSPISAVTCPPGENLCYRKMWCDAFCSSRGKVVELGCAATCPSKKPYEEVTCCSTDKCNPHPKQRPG

Follistatin-related protein 3 (Homo sapiens), sequence (O95633 whole entry, looked up): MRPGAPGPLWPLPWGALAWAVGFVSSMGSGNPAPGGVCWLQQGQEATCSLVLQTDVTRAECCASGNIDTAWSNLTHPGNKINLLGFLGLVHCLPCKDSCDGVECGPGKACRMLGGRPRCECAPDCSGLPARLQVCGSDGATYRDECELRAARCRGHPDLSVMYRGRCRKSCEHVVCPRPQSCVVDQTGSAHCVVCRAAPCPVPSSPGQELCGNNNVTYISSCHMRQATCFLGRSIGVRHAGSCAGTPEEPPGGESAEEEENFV
Left-right determination factor 2 (Homo sapiens), sequence (O00292 whole entry, looked up): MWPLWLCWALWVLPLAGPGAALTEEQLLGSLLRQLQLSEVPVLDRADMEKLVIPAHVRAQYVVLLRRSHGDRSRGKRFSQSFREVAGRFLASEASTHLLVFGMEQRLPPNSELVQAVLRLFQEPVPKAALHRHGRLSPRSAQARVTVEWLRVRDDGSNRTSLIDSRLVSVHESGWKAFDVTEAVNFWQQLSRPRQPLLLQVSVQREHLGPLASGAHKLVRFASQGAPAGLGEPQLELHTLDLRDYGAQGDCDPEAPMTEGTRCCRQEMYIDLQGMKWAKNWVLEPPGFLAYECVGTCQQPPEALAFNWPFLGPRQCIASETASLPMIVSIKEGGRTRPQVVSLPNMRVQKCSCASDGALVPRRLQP
Dickkopf-related protein 1 (Homo sapiens), sequence (O94907 whole entry, looked up): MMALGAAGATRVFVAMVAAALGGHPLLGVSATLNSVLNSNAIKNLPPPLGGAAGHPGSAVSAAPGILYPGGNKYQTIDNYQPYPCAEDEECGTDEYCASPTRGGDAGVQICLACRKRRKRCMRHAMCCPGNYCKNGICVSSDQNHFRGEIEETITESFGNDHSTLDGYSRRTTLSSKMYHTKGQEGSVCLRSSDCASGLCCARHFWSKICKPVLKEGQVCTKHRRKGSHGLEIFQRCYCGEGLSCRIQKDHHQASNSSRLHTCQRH
Epidermal growth factor receptor (Homo sapiens), sequence (P00533 whole entry, looked up): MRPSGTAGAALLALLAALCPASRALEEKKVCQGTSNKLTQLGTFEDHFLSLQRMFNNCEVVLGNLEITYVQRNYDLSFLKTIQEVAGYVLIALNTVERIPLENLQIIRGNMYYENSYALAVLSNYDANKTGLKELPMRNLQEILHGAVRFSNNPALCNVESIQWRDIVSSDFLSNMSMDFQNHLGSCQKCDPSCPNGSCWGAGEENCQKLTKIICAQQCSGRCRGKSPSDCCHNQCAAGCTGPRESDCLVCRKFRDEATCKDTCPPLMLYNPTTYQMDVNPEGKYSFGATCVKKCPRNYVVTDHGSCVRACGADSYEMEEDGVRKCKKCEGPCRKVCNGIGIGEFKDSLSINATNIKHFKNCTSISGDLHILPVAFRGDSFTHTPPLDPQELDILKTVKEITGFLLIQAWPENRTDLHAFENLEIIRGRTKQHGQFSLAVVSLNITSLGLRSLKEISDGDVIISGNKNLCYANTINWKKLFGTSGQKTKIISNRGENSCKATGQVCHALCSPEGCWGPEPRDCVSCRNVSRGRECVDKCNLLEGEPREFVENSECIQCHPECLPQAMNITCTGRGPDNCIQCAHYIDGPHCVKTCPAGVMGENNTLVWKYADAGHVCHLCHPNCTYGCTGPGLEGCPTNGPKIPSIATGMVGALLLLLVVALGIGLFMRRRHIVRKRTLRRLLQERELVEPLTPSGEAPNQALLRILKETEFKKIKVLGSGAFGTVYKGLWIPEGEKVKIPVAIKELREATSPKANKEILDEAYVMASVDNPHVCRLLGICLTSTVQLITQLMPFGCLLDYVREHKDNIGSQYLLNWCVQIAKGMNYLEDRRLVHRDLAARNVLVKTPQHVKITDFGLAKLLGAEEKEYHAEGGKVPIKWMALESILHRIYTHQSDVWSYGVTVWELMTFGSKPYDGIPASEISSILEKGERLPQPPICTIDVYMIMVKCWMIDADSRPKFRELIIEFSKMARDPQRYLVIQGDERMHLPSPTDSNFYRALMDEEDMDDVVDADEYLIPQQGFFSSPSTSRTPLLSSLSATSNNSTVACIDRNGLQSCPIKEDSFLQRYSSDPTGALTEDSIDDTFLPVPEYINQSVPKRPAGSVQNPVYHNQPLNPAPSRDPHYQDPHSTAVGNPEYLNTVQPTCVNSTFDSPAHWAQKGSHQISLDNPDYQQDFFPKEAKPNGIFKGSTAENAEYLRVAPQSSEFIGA
Fibroblast growth factor 10 (Homo sapiens), sequence (O15520 whole entry, looked up): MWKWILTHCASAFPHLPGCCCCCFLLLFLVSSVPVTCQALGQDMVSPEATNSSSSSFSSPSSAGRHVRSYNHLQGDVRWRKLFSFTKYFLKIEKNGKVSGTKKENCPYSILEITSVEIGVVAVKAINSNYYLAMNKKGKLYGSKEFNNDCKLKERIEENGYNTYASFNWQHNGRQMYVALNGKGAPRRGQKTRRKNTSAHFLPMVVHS
Torsin-1A-interacting protein 1 (Homo sapiens), sequence (Q5JTV8 whole entry, looked up): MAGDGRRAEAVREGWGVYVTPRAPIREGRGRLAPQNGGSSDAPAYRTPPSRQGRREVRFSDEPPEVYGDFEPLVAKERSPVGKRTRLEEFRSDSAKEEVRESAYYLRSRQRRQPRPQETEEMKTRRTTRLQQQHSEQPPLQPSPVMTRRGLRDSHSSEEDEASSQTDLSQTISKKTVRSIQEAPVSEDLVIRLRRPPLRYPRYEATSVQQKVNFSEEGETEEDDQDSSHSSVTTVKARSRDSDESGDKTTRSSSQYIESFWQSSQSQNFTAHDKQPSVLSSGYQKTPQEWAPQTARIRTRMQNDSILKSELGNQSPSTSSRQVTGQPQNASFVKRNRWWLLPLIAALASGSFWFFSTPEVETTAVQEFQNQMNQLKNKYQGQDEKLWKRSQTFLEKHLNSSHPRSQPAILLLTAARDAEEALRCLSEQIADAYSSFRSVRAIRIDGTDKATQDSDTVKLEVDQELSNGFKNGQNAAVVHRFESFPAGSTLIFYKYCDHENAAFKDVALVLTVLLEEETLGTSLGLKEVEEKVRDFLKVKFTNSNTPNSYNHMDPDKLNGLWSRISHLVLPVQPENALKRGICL

Compound | composite z-score [1] | composite z-score [2] | composite z-score [3] | z-score [4] | composite z-score [5] | composite z-score [6] | composite z-score [7] | composite z-score [8] | composite z-score [9] | composite z-score [10] | composite z-score [11] | z-score [12] | composite z-score [13] | composite z-score [14] | composite z-score [15] | composite z-score [16] | composite z-score [17] | composite z-score [18] | composite z-score [19] | composite z-score [20]
C=C(/C(=C/C[C@H](OC(C)=O)c1ccccc1OCCO)c1cnc2ccccc2c1)C(C)C | 1.55 | 0.955 | -0.269 | 0.0118 (inactive) | 0.53 | 0.311 | -0.306 | 1.04 | 0.304 | 1.87 | 0.101 | -2.42 | -0.0274 | 0.361 | -0.378 | -0.034 | 0.184 | -0.036 | 0.327 | 1.19
C=C(CCCC)/C(=C/C[C@@H](OC(C)=O)c1ccc(OCCO)cc1)c1cnc2ccccc2c1 | 0.619 | -0.12 | 0.149 | -0.27 (inactive) | 0.628 | -0.174 | 0.401 | 1.12 | 0.698 | 1.53 | 1.13 | -1.44 | 0.285 | -0.276 | -0.642 | -0.0735 | -0.214 | -0.158 | 0.887 | 1.29
CC(=O)NCCCC[C@@H]1NC(=O)[C@H]2C[C@@H](C(=O)NCCCCCCNC(=O)CS)[C@@H](c3ccc(O)cc3)N2C1=O | 0.629 | -0.0749 | 0.986 | -0.401 (inactive) | 0.0258 | 0.0703 | -0.728 | -0.961 | -0.788 | -1.11 | 1.06 | -0.532 | -0.747 | 0.362 | -0.295 | -0.124 | 0.131 | 0.0933 | 0.284 | 1.33
CCOC(=O)C[C@H]1[C@H](OC(=O)c2ccc(C(=O)c3ccccc3)cc2)[C@@H](NC(=O)c2ccc3ccccc3n2)c2cc(OCCCO)ccc2N1C(=O)c1ccccc1 | 0.772 | 0.177 | 0.628 | 0.305 (inactive) | 0.719 | 1.28 | -0.278 | 0.806 | 0.271 | -0.177 | 0.997 | -1.63 | -0.538 | 1.47 | 0.202 | 0.0079 | 0.308 | 0.217 | 0.164 | 1.05
C=CCOC(=O)[C@H]1[C@@H]2C(=O)O[C@@H](c3ccccc3)[C@@H](c3ccccc3)N2[C@@H](c2ccc(OCCOC(=O)[C@H]3C[C@H]4C(=O)N[C@@H](CCCCNC(C)=O)C(=O)N4[C@H]3c3cccc(OCCO)c3)cc2)[C@]12C(=O)Nc1ccccc12 | 1.42 | -0.194 | 0.285 | 0.29 (inactive) | 1.31 | 1.32 | 0.674 | 0.775 | 0.824 | 0.134 | 1.36 | -1.47 | 0.578 | 2.53 | -0.0073 | -0.101 | 0.13 | 0.0588 | 1.22 | 0.977
